# Screen size: about 16,000 compounds; about 4,000 (25%) were called active. Roughly 26% stayed inconclusive and do not appear here. Calls follow the shape of the dose curve; as a rule, active = well fitted curve in the direction sought with a large enough effect; inconclusive = small, poorly fitted or top-dose-only effect, or effect the other way; inactive = no such curve, though single readings can be large or run the other way. The list is a sample of the results.
# Biological target: Cytochrome P450 2C9 (Homo sapiens) (UniProt P11712)
# Sequence (P11712 whole entry, looked up): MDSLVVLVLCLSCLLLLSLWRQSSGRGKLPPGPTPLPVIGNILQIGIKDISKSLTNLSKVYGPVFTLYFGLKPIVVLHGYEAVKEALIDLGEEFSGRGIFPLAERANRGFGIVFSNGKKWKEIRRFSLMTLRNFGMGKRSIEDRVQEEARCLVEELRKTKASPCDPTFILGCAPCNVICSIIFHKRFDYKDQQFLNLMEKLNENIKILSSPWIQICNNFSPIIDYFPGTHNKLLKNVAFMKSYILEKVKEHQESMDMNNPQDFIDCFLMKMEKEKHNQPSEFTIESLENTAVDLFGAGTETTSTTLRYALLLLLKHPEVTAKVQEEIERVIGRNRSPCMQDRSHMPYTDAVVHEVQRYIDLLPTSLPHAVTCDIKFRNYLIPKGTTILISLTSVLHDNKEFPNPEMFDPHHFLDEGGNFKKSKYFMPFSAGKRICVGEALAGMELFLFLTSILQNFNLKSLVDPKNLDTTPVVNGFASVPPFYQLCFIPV
# Assay: Cytochrome panel assay with activity outcomes
# Conditions: recombinant CYP, pro-luciferin dealkylation, luminescence, p450-cyp2c9; series mostly up to 57.1 µM
# % is scaled to controls: 0 for no effect and ±100 for the full control effect.
SMILES,AC50,"activity, negative = inhibition"
CN(C)C(N)=NCCC[C@H](N)C(=O)O,inactive,–
COc1ccc(N2CC(C(=O)Nc3cc(C)on3)CC2=O)cc1 (centres undefined),14.1 µM (active),–
C[C@@]12CCC(=O)C=C1CC[C@H]1[C@@H]2[C@@H](O)C[C@]2(C)[C@@H]1CC[C@@]2(O)C(=O)COC(=O)C1CCCC1,–,-1.4% [at 11.4 µM] (inactive)
C[N+](C)(C)c1cc2c(nn1)Nc1ccccc1S2,–,-3.44% [at 11.4 µM] (inactive)
CCCC[C@H](CC)CN1CN(C[C@@H](CC)CCCC)CC(C)(N)C1,inactive,–
COc1ccc(-c2nc(-c3ccccc3)c(-c3cc([N+](=O)[O-])ccc3C)[nH]2)cc1O,10 µM (active),–
CCN1C(=O)[C@H]2[C@H]3[C@H](O)[C@H](O)C/C(=N/O[C@@H]4O[C@@H](COC(C)=O)[C@@H](OC(C)=O)[C@@H](OC(C)=O)[C@H]4OC(C)=O)[C@@H]3CC[C@@H]2C1=O,–,19.4% [at 11.4 µM] (inactive)
Cc1ccc(Sc2nc(C)cc(C)c2S(C)(=O)=O)cc1,3.55 µM (active),–
N[C@@H](C(=O)O)c1cc(O)ccc1Cl,inactive,–
O=C(NC1CCCCC1)C(c1cccs1)N(C(=O)C(F)(F)F)c1ccccc1 (centres undefined),1.58 µM (active),–
C=CCn1c(SC(C)C(=O)NCc2ccc3c(c2)OCO3)nc2scc(-c3ccccc3)c2c1=O (centres undefined),2.51 µM (active),–
Oc1c(Br)cc(Br)cc1CN(Cc1cc(Br)cc(Br)c1O)C1CCCCC1,–,-21.2% [at 11.4 µM] (inactive)
O=C(NCCOC12CC3CC(CC(C3)C1)C2)c1cccc(Br)c1,14.1 µM (active),–
CC1(C)S[C@@H]2[C@H](NC(=O)[C@@H](NC(=O)N3CCNC3=O)c3ccccc3)C(=O)N2[C@H]1C(=O)O,inactive,–
Cc1ccc(C(=O)C(OC(=O)CN2C(=O)c3ccccc3C2=O)c2ccccc2)cc1 (centres undefined),inactive,–
CCCN1C[C@@H](CSC)C[C@H]2c3cccc4[nH]cc(c34)C[C@@H]21,inactive,–
C#CCCCO/N=C1/C[C@@H](O)[C@@H](O)[C@@H]2[C@@H]3C(=O)N(C4CCCCC4)C(=O)[C@H]3CC[C@@H]12,–,-15% [at 11.4 µM] (inactive)
Cc1cc(C)n(-c2nc(NC(C)C)nc(NC(C)C)n2)n1,inactive,–
Cc1ccc2nc(SCc3nnc(-c4ccccc4[N+](=O)[O-])o3)c(C#N)cc2c1,0.794 µM (active),–
CCCc1nnc(SCC(=O)N2CCCCC2)n1CCCOC,inactive,–
Cc1ccc(NC(=O)c2ccc(CSc3nnc(-c4ccncc4)n3C)cc2)cc1,inactive,–
Cc1ccccc1Oc1ncnc2oc(-c3ccccc3)cc12,3.98 µM (active),–
Cn1c(=O)c(-c2ccc(Cl)cc2)nc2cncnc21,inactive,–
O=[N+]([O-])c1ccc(N2CCN(Cc3ccccc3)CC2)c(S(=O)(=O)N2CCOCC2)c1,17.8 µM (active),–
N#Cc1c(NC(=O)CCN2C(=O)c3ccccc3C2=O)oc(-c2ccccc2)c1-c1ccccc1,0.398 µM (active),–
CCOc1cc(/C=N/O)cc(Cl)c1OC,inactive,–
Cc1c2c(nc3c(C(=O)NC4CCCC4)cnn13)CCCC2,inactive,–
O=C(c1cnccn1)N1CCC[C@@]2(CCN(c3ccncc3)C2)C1,inactive,–
COc1cccc(-c2cncnc2NCc2cccnc2)c1,–,-10.5% [at 2.29 µM] (inactive)
